Hit rate of the full screen: of about 350,000 compounds, about 31,000 (8.9%) were called active. Roughly 15% stayed inconclusive and do not appear here. The entries come from a sample that favours actives as a whole. Entries that show only a call come without a potency. Values without a mark were called inactive. Calls follow the shape of the dose curve; as a rule, active = well fitted inhibition curve with a large enough effect; inconclusive = small, poorly fitted or top-dose-only effect; inactive = no such curve, though single readings can be large or run the other way.
Potency is read from the fitted curve at half-maximal effect.

Histone-lysine N-methyltransferase EHMT2 (Homo sapiens), sequence (Q96KQ7 913-1193 limits assumed): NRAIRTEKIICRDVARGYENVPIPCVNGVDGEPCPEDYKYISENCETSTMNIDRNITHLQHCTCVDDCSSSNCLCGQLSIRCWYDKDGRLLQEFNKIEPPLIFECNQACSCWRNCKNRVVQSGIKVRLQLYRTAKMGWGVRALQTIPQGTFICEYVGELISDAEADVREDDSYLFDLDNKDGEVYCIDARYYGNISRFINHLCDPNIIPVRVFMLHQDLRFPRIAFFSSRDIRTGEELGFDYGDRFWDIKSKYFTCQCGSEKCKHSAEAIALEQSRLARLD

The assay addresses Histone-lysine N-methyltransferase EHMT2 (Homo sapiens) (UniProt Q96KQ7). As to the kind of experiment: qHTS Assay for Inhibitors of Histone Lysine Methyltransferase G9a. Also: nearly all actives have a fitted effect of over 75% in size. Conditions: G9a H3K9 monomethylation, AlphaScreen, 2 h; series mostly up to 59 µM. The method in brief:
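Step 1: enzyme (final 20 nM) with compound, 15 min RT. Step 2: substrate peptide 500 nM and SAM 20 uM, 2 h RT. Step 3: anti-H3K9me1 antibody and AlphaScreen beads, 10 min, then plate read.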
In the case of `O=C(CN1C(=O)COc2ccc(S(=O)(=O)N3CCCCCC3)cc21)N1CCN(c2cccc(C(F)(F)F)c2)CC1`, the Potency entry was “inactive”.
On the same count and under the same terms, to `NS(=O)(=O)c1cccc(NC(=O)CN2CCCc3ccccc32)c1` belongs 44.7 µM (active); to `Cc1ccc(S(=O)(=O)N(C)C)cc1NC(=O)COC(=O)c1c(C)noc1C`, “inactive”; to `Cc1ccc2c(=O)c(C(=O)c3cccc(Cl)c3)cn(CC(=O)NCc3ccccc3)c2n1`, “inactive”.
Still for that read-out and setting: in the case of `CCN(CC(=O)Nc1ccccc1C(=O)NC1CC1)Cc1cccs1` it was “inactive”.
For the compound `CC1CN(C(=S)Nc2ccc(Br)cc2Cl)CC(C)O1` (centres undefined), the Potency entry is “inactive”.
Consider `O=C(Nc1nc2c(s1)CCCC2)c1ccccc1F`, for which the Potency is 12.6 µM (active).
The same measure, in the same setting: in the case of `O=C1CN(C(=O)COc2c(Cl)cccc2Cl)c2ccccc2N1` it was “inactive”.
For the compound `COc1ccccc1N1CCN(CCN2C(=O)c3ccccc3C(C)(C)C2=O)CC1`, the Potency entry is “inactive”.
Consider `Cn1c(-c2ccc(F)cc2)cc2onc(-c3ccccc3Cl)c2c1=O`, for which the activity, negative = inhibition was 20.7% [at 2.33 µM].
For the compound `COc1ccc2c(CC(=O)OCC(=O)NC(N)=O)coc2c1`, the Potency entry is “inactive”.
For `CC(C)(C)c1ccc(S(=O)(=O)N2CCN(C(=O)c3ccc4c(c3)C(=O)N(Cc3ccncc3)C4=O)CC2)cc1`, the Potency result was “inactive”.
Regarding `O=S(=O)(NC1CCCCC1N1CCN(c2ccccc2F)CC1)c1ccccc1` (centres undefined), the Potency entry is “inactive”.
Regarding `Cc1c(C)n2c(SCC(=O)N3CCCC3)nnc2[nH]c1=O`, the Potency result was “inactive”.
On the same count and under the same terms, in the case of `S=C(NCCCc1cnc[nH]1)NCCCN(Cc1ccc(Cl)c(Cl)c1)c1ccc(Br)cn1` it was 25.1 µM (active); in that of `Cc1ccc(C)c2sc(NC(=O)c3ccc(S(=O)(=O)N4CCCC4)cc3)nc12`, “inactive”.
As for `COc1ccc(CNC(=O)C2CCN(C(=O)c3ccco3)CC2)cc1`, the Potency entry was “inactive”.
Take `Cc1ncc(CO)c(/C=N/NC(=O)c2cccc(S(=O)(=O)N3CCCC3)c2)c1O`: the activity, negative = inhibition is 25% [at 102 µM].
For `COc1ccc2cc(C(=O)O)n(CC(=O)c3ccccc3)c2c1`, the activity, negative = inhibition is 10.7% [at 102 µM].
`CCOC(=O)C1CCN(C(=O)c2cccc(S(=O)(=O)N(CC)c3ccccc3)c2)CC1`: the activity, negative = inhibition was -14.3% [at 12.7 µM].
Turning to `CC1CCCN(c2cc3c(cc2F)c(=O)c(S(=O)(=O)c2cccc(Cl)c2)cn3Cc2ccccc2)C1` (centres undefined), the Potency entry is “inactive”.
On the same count and under the same terms, to `COc1cccc(NC(=S)NCc2ccco2)c1` belongs “inactive”; to `O=C(COc1ccccc1O)NC1CCCC1`, “inactive”.
Still for that read-out and setting: to `COc1ccccc1-c1cc(C(F)(F)F)nc(S(=O)(=O)CCCC(=O)Nc2ccc(F)cc2F)n1` belongs “inactive”; to `Cc1oc2ncn(CC(C)C)c(=O)c2c1C(=O)N1CCN(c2ccccc2F)CC1`, “inactive”.
As to `CCC(C(=O)Nc1ccc(C(C)C)cc1)c1ccccc1` (centres undefined), the Potency entry was “inactive”.
Still for that read-out and setting: to `COc1ccc(C(=O)Oc2ccc(-c3nnco3)cc2)cc1S(=O)(=O)N1CCOCC1` belongs 50.1 µM (active); to `COc1ccc(Cl)cc1NC(=O)CSc1nc2ccccc2c2nc(-c3ccccc3)nn12`, “inactive”.
Still for that read-out and setting: in the case of `NC(=O)c1cc(S(=O)(=O)NCCCc2ccco2)cs1` it was “inactive”; in that of `Cc1cc(C(C)(C)C)cc(S(=O)(=O)Nc2ccc(C(=O)O)cc2)c1C`, “inactive”; in that of `c1csc(-c2cn3c(n2)SCC3)c1`, 17.8 µM (active).
On the same count and under the same terms, in the case of `CCS(=O)(=O)c1ccc(-c2cccc(NC(=O)c3ccc(Br)o3)c2)nn1` it was “inactive”.
Regarding `Cc1ccc(/C=C/C(=O)Nc2ccc([N+](=O)[O-])c(NC(=O)/C=C/c3ccc(C)o3)c2)o1`, the Potency was 22.4 µM (active).
With `Cc1ccc(Cl)cc1N(C)C(=O)Cn1nc(Cc2cccnc2)c2ccccc2c1=O`, the Potency entry is “inactive”.
On the same count and under the same terms, in the case of `CN(Cc1ccccc1)c1ncnc2onc(-c3ccc(F)cc3)c12` it was “inactive”; in that of `O=C(CN1CCN(c2ccccc2F)CC1)c1ccc2c(c1)OCO2`, 20 µM (active).
Consider `COc1cc(N=Cc2c(O)c3ccccc3oc2=O)c(OC)cc1Cl`, for which the activity, negative = inhibition was 16.1% [at 0.501 µM].
In the case of `Cc1ccc(NC(=O)c2cc(-c3ccc(C)o3)nc3ccccc23)nc1`, the Potency is 2.24 µM (active).
`COc1ccc(NS(=O)(=O)c2ccc3oc(SCC(N)=O)nc3c2)cc1`: the Potency entry is “inactive”.
Same read-out and setting: to `COC(=O)c1ccccc1NC(=O)c1cnn(-c2ccc(F)cc2)c1-n1cccc1` belongs “inactive”.
The same measure, in the same setting: in the case of `COc1ccc(-c2cc(C3CCN(c4ncccc4[N+](=O)[O-])CC3)[nH]n2)cc1` it was 50.1 µM (active).
Regarding `CC(=O)c1c(C)oc2ccc(NS(=O)(=O)c3ccc(C(=O)O)cc3)cc12`, the Potency entry is “inactive”.
As for `CCOc1ccc(NC(=O)Cn2c(C)ccc(C#N)c2=O)cc1`, the Potency result is “inactive”.
On the same count and under the same terms, in the case of `CCOC(=O)CSc1ncc(-c2cccc(Cl)c2)cn1` it was “inactive”; in that of `CC1CCN(c2ccc([N+](=O)[O-])cc2C(N)=O)CC1`, “inactive”; in that of `CN(CCO)c1ccc(/C=N/Nc2nncc3ccccc23)cc1`, 31.6 µM (active).
`O=C(CN1CCN(c2ccc(O)cc2)CC1)Nc1cc(S(=O)(=O)N2CCOCC2)ccc1Cl`: the Potency was 3.16 µM (active).
For `O=C1C=C(c2ccnc3cc(Cl)ccc23)C[C@@H](c2ccc3c(c2)OCO3)C1`, the activity, negative = inhibition was -18.7% [at 0.501 µM].
Take `O=C(Cn1ncc2c3ccccc3n(Cc3ccccc3)c2c1=O)NC1CCCCCC1`: the Potency entry is “inactive”.
For the compound `CSC(=S)N/N=C/c1c[nH]c2ccccc12`, the Potency entry was “inactive”.
The same measure, in the same setting: in the case of `COC(=O)c1ccc(NC(=O)CSc2nnc(-c3ccncc3)n2C)cc1` it was “inactive”; in that of `Cc1cccc(C(=O)OCC(=O)Nc2sc3c(c2C#N)CCC3)c1`, “inactive”; in that of `CCN(CC)c1ccc(C2C(C(N)=O)=C(C)Nc3nc(SCc4ccccc4)nn32)cc1` (centres undefined), “inactive”.
Turning to `C=C(C)COc1ccc(-c2ncncc2-c2ccc(OC)cc2)c(O)c1`, the Potency result was “inactive”.
With `COc1ccc(C(=O)Nc2ccc(N3CCC(C)CC3)cc2)cc1Br`, the activity, negative = inhibition is -10% [at 102 µM].
The same measure, in the same setting: in the case of `CN(C(=O)COC(=O)c1nc(Cl)ccc1Cl)C1CCS(=O)(=O)C1` (centres undefined) it was 11.5% [at 102 µM]; in that of `Cc1c(C(C)CCCO)oc(=O)c2c1Oc1c(C)c(C(C)C[C@@H](C)O)oc(=O)c1C2` (some centres undefined), 9.9% [at 2.33 µM].
Regarding `CCCCN(C1CCS(=O)(=O)C1)S(=O)(=O)c1ccc(C(C)C)cc1` (centres undefined), the Potency entry is “inactive”.
The same measure, in the same setting: to `CCN(CC(=O)Nc1ccc(OC)cc1)C(=O)c1ccc(Cl)c(S(=O)(=O)N2CCCC2)c1` belongs “inactive”; to `CC(C)CNC(=O)COC(=O)/C=C/c1ccco1`, “inactive”.
In the case of `O=C(c1cccc(F)c1)N1CCN(c2ccc([N+](=O)[O-])c(N3CCCCC3)c2)CC1`, the activity, negative = inhibition is 21.2% [at 0.501 µM].
As for `COc1cccc(OCc2nnc3n2N=C(c2ccccc2)C(CC(=O)O)S3)c1` (centres undefined), the Potency is 44.7 µM (active).
Take `O=C(CN1C(=O)C2C3C=CC(C3)C2C1=O)Nc1nc(-c2ccccn2)cs1` (centres undefined): the Potency was 39.8 µM (active).
Consider `COc1cccc(N2CC(C(=O)NCc3n[nH]c(=O)c4ccccc34)CC2=O)c1` (centres undefined), for which the activity, negative = inhibition is -7.83% [at 2.33 µM].
On to `Cc1ccccc1NC(=O)Cc1nc(COC(=O)c2cccnc2Cl)cs1`, for which the Potency entry was “inactive”.
For `O=C1c2ccccc2NC(c2ccccn2)N1NS(=O)(=O)c1ccccc1` (centres undefined), the Potency entry was “inactive”.
Still for that read-out and setting: to `O=C(CN1CCSCC1)N/N=C/c1ccc(F)cc1` belongs 8.91 µM (active); to `COc1cccc(CNC(=O)c2n[nH]c3ccccc23)c1`, “inactive”.
As to `COc1cccc(C(=O)OCC(=O)c2[nH]c(C)c(C(C)=O)c2C)c1`, the activity, negative = inhibition was -42.2% [at 12.7 µM].
Same read-out and setting: to `COCCCNC(=O)Cc1ccc(-n2c(C)nc3cccnc32)cc1` belongs 3.74% [at 102 µM].
As to `COc1ccc(-n2c(C)nc3c(cnn3-c3ccc(F)cc3)c2=O)cc1`, the Potency entry was “inactive”.
The same measure, in the same setting: in the case of `CCC(=O)N(Cc1cc2ccccc2[nH]c1=O)c1ccc(OC)cc1` it was “inactive”.
With `Cc1cccc(N2CCN(C(C)C(=O)N3CCc4ccccc43)CC2)c1C` (centres undefined), the activity, negative = inhibition is 24.8% [at 102 µM].
For `COc1ccc(Nc2nc(Cl)nc(NCc3ccco3)n2)cc1`, the Potency result is “inactive”.
The same measure, in the same setting: in the case of `O=C1C(=O)N(CCN2CCOCC2)C(c2ccccn2)/C1=C(/O)c1ccc(Cl)cc1` (centres undefined) it was 7.94 µM (active); in that of `CC1CCCN(CC(=O)Nc2cc(Cl)ccc2Oc2ccccc2)C1` (centres undefined), “inactive”.
Consider `CCCn1c2ccccc2c2cnn(CC(=O)NCCCOC(C)C)c(=O)c21`, for which the Potency result was “inactive”.
With `CCCc1c(C(=O)N/N=C(\C)CCc2ccc(OC)cc2)nnn1-c1nonc1N`, the activity, negative = inhibition is 20.9% [at 102 µM].
For `COC(=O)c1cc(NC(=O)c2cccnc2)ccc1N1CCOCC1`, the activity, negative = inhibition was -2.27% [at 0.501 µM].
Take `O=C(Nc1n[nH]c(C(F)(F)F)n1)c1cccs1`: the activity, negative = inhibition is 0.152% [at 102 µM].
Consider `Cc1ccccc1-n1nc(SCC(=O)O)sc1=S`, for which the Potency is 50.1 µM (active).
In the case of `CC(C)(C)c1ccc(SCCc2ccncc2)cc1`, the activity, negative = inhibition is 60.8% [at 102 µM].
In the case of `CCOCCCNC(=O)c1cc2c(=O)n3ccccc3nc2s1`, the Potency entry is “inactive”.
On to `CCOc1cc(C(=O)O)ccc1OCCOc1ccccc1`, for which the Potency entry was “inactive”.
The same measure, in the same setting: in the case of `Oc1ccccc1-c1nc(/C=C/c2ccc(F)cc2)no1` it was “inactive”; in that of `CC1CN(c2nc(-c3ccccc3)nnc2-c2ccccc2)CC(C)O1` (centres undefined), “inactive”.
Same read-out and setting: in the case of `CCOCCCNC(=O)c1ccc2nc(CCc3ccccc3)oc2c1` it was “inactive”; in that of `Cn1c(SCC(=O)N/N=C/c2ccc(O)c(O)c2)nc2ccccc21`, 17.8 µM (active); in that of `CC(=O)c1cccc(Nc2ccc3cc(S(=O)(=O)N4CCC(C)CC4)ccc3n2)c1`, “inactive”.
Take `CC(C)[C@@H]1COC(c2cccc(C3=N[C@H](C(C)C)CO3)c2)=N1`: the activity, negative = inhibition was 55% [at 102 µM].
Take `CCOC(=O)c1ccc(NC(=O)Cn2c(=O)n(-c3ccc(C)cc3)c(=O)c3c2cnn3C)cc1`: the Potency result was “inactive”.
`CCc1ccc(NC(=O)C2CCCN2S(=O)(=O)c2ccc3nc(-c4ccccc4)[nH]c3c2)cc1` (centres undefined): the Potency result is “inactive”.
Consider `COc1ccc(S(=O)(=O)NCc2ccc(C(=O)N(C)Cc3ccco3)cc2)cc1`, for which the Potency result was “inactive”.
Same read-out and setting: to `Cc1cc(=O)oc2c(C)c(OC(C)C(=O)NC3CCN(Cc4ccccc4)CC3)ccc12` (centres undefined) belongs “inactive”.

Source of the values: PubChem BioAssay AID504332 (National Center for Advancing Translational Sciences (NCATS), 2011).
